# TEAD-YAP block: TEAD-YAP interaction inhibition. 640,000 compounds, 1.4% hits. HEK-TIYL cells, TEAD-Gal4/YAP UAS-luciferase luminescence. inhibition, % at 9.12 µM; in the data active = inhibition above about 32%;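 note: 0% = median of test compound wells and 100% = reference inhibitor wells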
# MITF primary: human MITF inhibition, primary screen; O75030; inhibition, % at 2.6 µM; AlphaScreen MITF homodimerization, bead proximity signal; 650,000 compounds, 0.91% hits; in the data active = inhibition above about 50%;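 note: 0% = vehicle wells with protein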
# FBW7 act: human FBW7 E3 ligase activation, primary screen; Q969H0; AlphaScreen FBW7–phospho-cyclin E peptide binding, activator screen; normalized activity (activation), % at 26.1 µM; 650,000 compounds, 0.13% hits; AID 1259310; in the data active = normalized activity above about 1.9%;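 note: purified mutant Fbw7 with reduced substrate affinity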
# Target sequence (Q969H0 whole entry, looked up): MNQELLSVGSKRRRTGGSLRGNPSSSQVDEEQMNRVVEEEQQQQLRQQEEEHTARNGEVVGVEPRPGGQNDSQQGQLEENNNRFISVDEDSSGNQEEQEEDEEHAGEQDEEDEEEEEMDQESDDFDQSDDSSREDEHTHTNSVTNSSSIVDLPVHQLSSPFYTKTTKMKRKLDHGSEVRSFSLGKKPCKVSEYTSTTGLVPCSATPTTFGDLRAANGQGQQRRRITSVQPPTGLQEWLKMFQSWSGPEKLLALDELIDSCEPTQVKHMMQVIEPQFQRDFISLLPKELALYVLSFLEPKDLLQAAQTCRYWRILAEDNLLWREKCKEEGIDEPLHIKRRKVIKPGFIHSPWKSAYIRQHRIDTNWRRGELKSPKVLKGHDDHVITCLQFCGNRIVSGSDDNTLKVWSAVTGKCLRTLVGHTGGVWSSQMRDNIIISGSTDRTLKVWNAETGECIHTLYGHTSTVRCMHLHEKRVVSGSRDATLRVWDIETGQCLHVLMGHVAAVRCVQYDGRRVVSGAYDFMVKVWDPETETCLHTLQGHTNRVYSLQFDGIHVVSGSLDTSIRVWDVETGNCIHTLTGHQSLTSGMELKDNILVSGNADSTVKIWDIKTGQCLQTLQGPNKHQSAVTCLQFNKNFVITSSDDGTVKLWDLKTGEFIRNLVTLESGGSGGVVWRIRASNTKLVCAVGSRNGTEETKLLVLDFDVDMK
# GPR151 activ: activators of human GPR151. PathHunter beta-arrestin GPR151 cells, luminescence. 650,000 compounds, 1% hits. activation, % at 11.2 µM; in the data active = activation above about 4.9%;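 note: 0% = median of compound wells and 100% = cells with positive control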
# An asterisk follows results filed as active. In the library only some 3.4% were active in any assay of this set; here they are far more common.
SMILES,TEAD-YAP block,MITF primary,FBW7 act,GPR151 activ
Cc1ccc2c(c1)SC(C)C(=O)N2Cc1c(C)noc1C (stereo not given),-4,11,0,0
COc1ccccc1NC(=O)Cc1noc(CSc2nnc(-c3ccccc3)o2)n1,-11,9,4.5*,0
CS(=O)(=O)N(CC(=O)NC1CCCCCC1)c1cc(C(F)(F)F)ccc1Cl,4,7,1,3
CCOC(=O)C1=C(C)NC(SC)=C(C#N)C1c1ccccc1 (stereo not given),47*,5,0,-1
CC(C)C(=O)Nc1cccc(C(=O)Nc2ccccc2C(N)=O)c1,5,8,0,1
O=C(Nc1nc2ccc(-c3cn[nH]c3)cc2s1)C1CNCC1c1ccccc1 (stereo not given),54*,13,1,-1
COc1ccc(N=C2SC(CC(=O)Nc3ccccc3)C(=O)N2CCN(C)C)cc1 (stereo not given),3,18,0,0
Cc1ccc2cc3c(nc2c1C)OC(C)C(=O)N(Cc1cccnc1)C3 (stereo not given),34*,10,0,-1
COc1ccc(/C=N/NC(=O)CCC(=O)Nc2ccc(Cl)cc2C)cc1OC,-1,-3,0,-1
CC(=O)Nc1cccc(Oc2ccc3c(c2)C(=O)N(c2cccc(OC(C)=O)c2)C3=O)c1,46*,-12,0,-2
O=C1NC(=O)/C(=C/c2ccc(-c3ccc(O)c(C(=O)O)c3)o2)S1,-1,86*,-1,-1
COc1cc(OC)c(NC(=O)NCCNc2nc(C)cc(N3CCCCC3)n2)cc1Cl,10,2,0,-1
CC(=O)Oc1ccc2c(=O)c(-c3cc4ccccc4o3)coc2c1,8,8,0,-6
CC(Nc1ncnc2ccc(Br)cc12)c1ccccc1 (stereo not given),34*,19,0,-1
NC(=O)c1ccc(NC(=O)COC(=O)c2cc3c(s2)CCC3)cc1,1,49,0,-1
COc1ccnc(N2CCC(Oc3ccc(-c4ccc(N(C)C)nc4)cc3)CC2)n1,61*,0,0,1
CC(C)OC(=O)c1c(-c2ccc(Br)cc2)csc1NC(=O)C1C2CCC(C2)C1C(=O)O (stereo not given),-4,-4,0,-2
CNC(=O)c1cncnc1Nc1cc(NC(=O)Cc2ccc(OC)cc2)ncc1C(F)(F)F,54*,7,0,1
FC(F)(F)c1ccc(Cn2cnc3c(NCCOc4ccccc4)nc(-c4ccc(N5CCOCC5)nc4)nc32)cc1,8,20,2.0*,0
CNC(=O)c1ccccc1Nc1cc(Nc2ccc(C(=O)N(C)C)cc2OC)ncc1C(F)(F)F,57*,3,0,-1
O=C(c1ccco1)N1CCN(c2ncc(-c3ccc(CO)cc3)n3ccnc23)CC1,39*,5,4.8*,1
O=C(c1ccc2cncc(-c3ccccc3)c2n1)N1CCCCC1,50*,-16,-1,-1
COc1ccc(Nc2cc(-c3cncc(-c4ccc(OC)cc4)c3)nc(C)n2)cc1,-4,7,0,2
COc1ccc(/C=C2\Oc3cc(OC(=O)c4cccnc4)ccc3C2=O)cc1,41*,21,0,0
COc1cccc2c1OC(c1ccc(F)c(F)c1)N1N=C(c3ccc(C)o3)CC21 (stereo not given),33*,11,0,0
SMILES,TEAD-YAP block,MITF primary,FBW7 act,GPR151 activ
COC(=O)c1cc(C(=O)N2CCN(c3ccccc3OC)CC2)cc([N+](=O)[O-])c1,64*,-11,0,2
COc1ccc(Nc2cc(C)nc(-n3nc(C)cc3C)n2)cc1OC,69*,4,0,-1
NCCCC[C@@H]1NC(=O)[C@@H]2C[C@H](NCc3nc4ccccc4s3)CN2C1=O,-12,-8,0,-1
COc1cccc(CC2(CO)CCCN(Cc3c(C)nc4sccn34)C2)c1 (stereo not given),41*,22,0,0
CCOC(=O)C1(Cc2cccc(OC)c2)CCCN(C(=O)C(=O)c2ccccc2)C1 (stereo not given),-44,-1,0,-1
CCOC(=O)COc1ccccc1/C=C1/C(=O)NN(c2ccccc2)C1=O,-8,-6,0,-1
O=C(NCc1ccco1)C1CC(c2ccccc2F)=NO1 (stereo not given),5,2,0,1
CCCC(=O)NC(c1cccc(F)c1)c1ccc2cccnc2c1O (stereo not given),50*,20,-1,0
CCOc1ccccc1N1CCN(C(=O)c2cc(-c3cccc(C)c3)nc3ccccc23)CC1,42*,22,0,0
Cc1cccc(NC(=O)c2cc([N+](=O)[O-])ccc2Cl)c1O,33*,10,1,-2
CCOC(=O)c1ccc(N2N=C(C(F)(F)F)/C(=C/C=C/c3ccco3)C2=O)cc1,3,64*,0,0
CCCS(=O)(=O)N1CC(=O)N(c2ccccc2CC)C(C)(C(=O)NC2CCCCC2)C1 (stereo not given),-1,8,0,0
COc1ccc(/C=C/C(=O)Nc2ccccc2C(=O)O)cc1OC,84*,1,0,-11
O=C(CSc1nnnn1-c1ccc(F)cc1F)Nc1ccc2c(c1)OCCO2,38*,3,0,-1
O=C(CNC(=O)/C=C/c1ccccc1)N=Nc1c(O)[nH]c2ccccc12,1,12,0,1
CCc1ccc(/C=N\NC(=O)C2CC(=O)N(c3ccc(OC)cc3)C2)cc1 (stereo not given),47*,-16,0,1
O=c1c(Nc2ccc(F)c(Cl)c2)c(-c2ccccc2)c1=O,-3,5,0,2
CC(=O)CSc1nc(C2CC2)cc(C(F)(F)F)c1C#N,14,11,2.7*,0
Cc1cccc(NC(=O)c2ccc(F)c(S(=O)(=O)N3CCCc4ccccc43)c2)c1,10,-2,0,2
COc1cccc(-c2cnc3ccc(NC4CCOCC4)nn23)c1,57*,-3,0,-1
C=CCOc1ccc(/C=N/n2c(=S)[nH]nc(C)c2=O)cc1OC,-7,10,0,2
COc1cccc(C2Nc3ccc(C(=O)c4ccccc4)cc3NC3=C2C(=O)CCC3)c1 (stereo not given),60*,-2,0,1
COc1cc(-c2cnn3ccc(NCCO)nc23)ccc1O,1,-22,0,-1
Cc1cc(-c2nnc(SCC(=O)N3CCCCC3)o2)no1,0,14,0,1
Cc1ccc(N2CCN(C(=O)Nc3ccccc3)CC2)nn1,-3,0,0,-1
COc1ccc(-c2nc3ccccc3s2)cc1OC(C)=O,58*,20,1,-3
Cc1cc(Br)ccc1OCC(=O)Nc1ccc(S(=O)(=O)N2CCN(C)CC2)cc1,7,3,0,2
O=C(NCc1cccs1)c1ccc(CNS(=O)(=O)c2ccc(F)cc2)cc1,-2,0,0,0
COc1ccccc1CNc1ccccc1F,9,-8,2.2*,-1
